# Laboratory results: PubChem BioAssay (NCI)
# About 79,000 compounds went through this panel and 15% of them were active in at least one assay; those are over-represented in the sample as a whole. A number with no mark means an inactive call. Calls of active or inactive are those of the source. Cut-off read from the data, not from the text of the source: active = growth inhibition above about 70%; inactive = the rest.
# Experiments:
# [1] = NCI Yeast Anticancer Drug Screen. Data for the rad50 strain (AID 155);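 note: 0% = growth of vehicle-only cultures of the same strain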; conditions: S. cerevisiae rad50 strain growth inhibition, stronger effect = higher value
# Method in brief: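 Vehicle-treated cultures provide the reference for the growth inhibition reported for compound-exposed, repair-deficient yeast.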
# [2] = NCI Yeast Anticancer Drug Screen. Data for the mec2-1 strain (AID 157); conditions: S. cerevisiae mec2-1 strain, stronger effect = higher value
# Method in brief: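 Each compound was tested on mec2-1 yeast, a strain altered in DNA damage repair or cell cycle control. Growth inhibition is reported relative to vehicle.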
# [3] = NCI Yeast Anticancer Drug Screen. Data for the sgs1 mgt1 strain (AID 161);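 note: 0% = growth of cultures given vehicle only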; conditions: S. cerevisiae sgs1 mgt1 strain, stronger effect = higher value
# Method in brief: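 Read-out: growth inhibition vs vehicle controls. Cells: mutant yeast strain deficient in DNA damage repair.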
# [4] = NCI Yeast Anticancer Drug Screen. Data for the cln2 rad14 strain (AID 165);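 note: 0% = growth equal to vehicle treated cultures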; conditions: S. cerevisiae cln2 rad14 strain, stronger effect = higher value
# Method in brief: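 Test compounds were added to cln2 rad14 yeast cultures; inhibition of growth was then determined by comparison with vehicle treatment.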
# [5] = NCI Yeast Anticancer Drug Screen. Data for the bub3 strain (AID 167); conditions: S. cerevisiae bub3 mutant strain, stronger effect = higher value
# Method in brief: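 Mutant yeast screening strain plus compound; vehicle-treated cultures serve as the 0% inhibition reference.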
# [6] = NCI Yeast Anticancer Drug Screen. Data for the mlh1 rad18 strain (AID 175); conditions: S. cerevisiae mlh1 rad18 strain growth inhibition, stronger effect = higher value
# Method in brief: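 Inhibition values reflect reduced growth of mutant yeast versus vehicle-treated controls following compound exposure; the mutations affect DNA damage repair.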
# [7] = at 5.0 µM (retest, dose inferred, filed as 0.5)
# [8] = at 50.0 µM (retest, dose inferred, filed as 5.0)
Structure (SMILES),"growth inhibition [1, 7]","growth inhibition [1, 8]",growth inhibition ([1]; at 50.0 µM),"growth inhibition [2, 7]","growth inhibition [2, 8]",growth inhibition ([2]; at 50.0 µM),"growth inhibition [3, 7]","growth inhibition [3, 8]",growth inhibition ([3]; at 50.0 µM),"growth inhibition [4, 7]","growth inhibition [4, 8]",growth inhibition ([4]; at 50.0 µM),"growth inhibition [5, 7]","growth inhibition [5, 8]",growth inhibition ([5]; at 50.0 µM),"growth inhibition [6, 7]","growth inhibition [6, 8]",growth inhibition ([6]; at 50.0 µM)
COc1ccc(Cc2c3ccccc3cc[n+]2C)cc1Oc1ccc(Cc2c3ccccc3cc[n+]2C)cc1,2%,87% (active),51.5%,-1%,92% (active),43.8%,2%,93% (active),76.5% (active),-14%,84% (active),-26.7%,-2%,96% (active),40.9%,-2%,96% (active),85.9% (active)
Clc1ccccc1/C=C/c1nccc2ccccc12,15%,98% (active),94.1% (active),-1%,99% (active),60.2%,18%,98% (active),72.3% (active),15%,98% (active),15.1%,64%,99% (active),88.5% (active),1%,98% (active),94.2% (active)
CCN1C(Cl)=NS(=O)(=O)c2ccccc21,17%,36%,-24.4%,24%,43%,-3.45%,22%,39%,-8.5%,19%,32%,-4%,19%,53%,-0.05%,25%,46%,21.2%
CN1C=C(C#N)CCC1Sc1ccc(Cl)cc1 (configuration not stated),-7%,38%,58.1%,5%,65%,58.6%,3%,54%,92.6% (active),-3%,11%,76.8% (active),-4%,60%,59.3%,22%,82% (active),86.9% (active)
COc1ccc(/C(=N\Nc2ccc(Br)cc2)c2ccccc2/C(=N/Nc2ccc(Br)cc2)c2ccccc2OC)cc1,1%,-3%,96% (active),-13%,11%,76.3% (active),5%,18%,97.2% (active),2%,11%,54.6%,-7%,20%,93.5% (active),11%,33%,96.3% (active)
Clc1ccccc1NN(Cc1ccccn1)c1ccccc1Cl,16%,54%,76.5% (active),-6%,32%,58.7%,8%,69%,58.9%,-14%,50%,57%,28%,77% (active),88.4% (active),3%,59%,71.2% (active)
CC(=O)n1c(=S)n(C(C)=O)c2ccccc21,2%,83% (active),51.5%,-16%,89% (active),54.4%,-24%,76% (active),40.2%,10%,39%,67.8%,-23%,76% (active),71.1% (active),-13%,94% (active),30.1%
Nc1cc(Cl)ccc1SSc1ccc(Cl)cc1N,11%,58%,49%,67%,90% (active),32.5%,46%,65%,48.6%,22%,39%,-74.8%,58%,98% (active),50.6%,35%,51%,73.3% (active)
O=C1C(=O)N(c2ccccc2)N=C1N=Nc1ccccc1,4%,33%,90.4% (active),8%,80% (active),86.7% (active),14%,63%,96.2% (active),2%,43%,41.8%,14%,73% (active),69%,14%,77% (active),56%
OC1c2ccccc2C2(O)C1C(c1ccccc1)C(c1ccccc1)C2(O)c1ccccc1 (configuration not stated),32%,95% (active),96.7% (active),-1%,97% (active),97% (active),25%,96% (active),98% (active),-4%,94% (active),95.1% (active),-1%,95% (active),94.8% (active),30%,94% (active),95.7% (active)
NC(=S)N1N=C2c3ccccc3CC[C@H]2[C@@H]1c1cccs1,-52%,20%,59.6%,-4%,40%,34.4%,-26%,63%,80.6% (active),0%,42%,43.1%,-11%,70% (active),60.2%,-17%,68%,51.3%
O=C1c2ccccc2C2N1CCCN2C(=O)c1sc2ccccc2c1Cl (configuration not stated),49%,98% (active),90% (active),30%,99% (active),92% (active),29%,99% (active),92.8% (active),28%,96% (active),90.3% (active),35%,98% (active),92% (active),44%,98% (active),90.5% (active)
O=NNc1nc(-c2ccccn2)nc2ccccc12,-7%,96% (active),96.5% (active),7%,99% (active),97.9% (active),-4%,97% (active),98.2% (active),-2%,92% (active),41.2%,-14%,98% (active),19.9%,1%,99% (active),98.5% (active)
CC(C)OC(=O)c1ccc(NC(=O)CCl)cc1,0%,-1%,66.7%,-1%,5%,59.8%,3%,-8%,79.1% (active),-1%,5%,31.9%,-4%,-2%,61%,-5%,6%,76.2% (active)
Oc1ccc(N(Cc2ccccc2)Cc2ccccc2)cc1,4%,47%,98.2% (active),4%,58%,97.9% (active),6%,40%,98.4% (active),0%,93% (active),97.7% (active),7%,89% (active),97.6% (active),6%,69%,97.3% (active)
CCOC(=O)c1ccc(NC(=O)O/N=C(/Cl)CC)cc1,4%,83% (active),67%,-7%,71% (active),78.5% (active),-26%,75% (active),80.1% (active),35%,51%,64.8%,-40%,51%,63.8%,8%,86% (active),69.7%
c1cc[c]([Sn]([S]c2ccccn2)([c]2ccccc2)[c]2ccccc2)cc1,100% (active),99% (active),99.5% (active),100% (active),99% (active),99.5% (active),99% (active),99% (active),99.1% (active),99% (active),99% (active),97% (active),96% (active),99% (active),99.2% (active),99% (active),99% (active),99.2% (active)
c1cc2c3c(c1)[I+]c1cccc(c1-3)[I+]2,51%,67%,69.8%,34%,58%,27.1%,53%,80% (active),65.9%,24%,40%,45%,39%,31%,36.3%,64%,88% (active),55.9%
CCOC(=O)C1CSC(c2c(CO)cnc(C)c2O)N1 (configuration not stated),-1%,5%,47.6%,-8%,-3%,0.75%,-3%,2%,9.55%,4%,7%,-4.1%,2%,14%,10.8%,2%,5%,18.1%
